Experimental data published in paper PMC4336329 (PLoS ONE, 2015).
The campaign covered roughly 310,000 compounds. About 2,200 (0.71%) showed an effect of 50% or more. The effect is printed as a negative number. This excerpt belongs to a sample that is enriched for strong results.

Target: human ether-à-go-go-related gene (hERG) potassium channel (human, UniProt Q12809)
Assay: primary screen, population patch clamp on CHO cells stably expressing hERG; higher = less effect of the substance

Chain of human ether-à-go-go-related gene (hERG) potassium channel (Q12809 whole entry, looked up): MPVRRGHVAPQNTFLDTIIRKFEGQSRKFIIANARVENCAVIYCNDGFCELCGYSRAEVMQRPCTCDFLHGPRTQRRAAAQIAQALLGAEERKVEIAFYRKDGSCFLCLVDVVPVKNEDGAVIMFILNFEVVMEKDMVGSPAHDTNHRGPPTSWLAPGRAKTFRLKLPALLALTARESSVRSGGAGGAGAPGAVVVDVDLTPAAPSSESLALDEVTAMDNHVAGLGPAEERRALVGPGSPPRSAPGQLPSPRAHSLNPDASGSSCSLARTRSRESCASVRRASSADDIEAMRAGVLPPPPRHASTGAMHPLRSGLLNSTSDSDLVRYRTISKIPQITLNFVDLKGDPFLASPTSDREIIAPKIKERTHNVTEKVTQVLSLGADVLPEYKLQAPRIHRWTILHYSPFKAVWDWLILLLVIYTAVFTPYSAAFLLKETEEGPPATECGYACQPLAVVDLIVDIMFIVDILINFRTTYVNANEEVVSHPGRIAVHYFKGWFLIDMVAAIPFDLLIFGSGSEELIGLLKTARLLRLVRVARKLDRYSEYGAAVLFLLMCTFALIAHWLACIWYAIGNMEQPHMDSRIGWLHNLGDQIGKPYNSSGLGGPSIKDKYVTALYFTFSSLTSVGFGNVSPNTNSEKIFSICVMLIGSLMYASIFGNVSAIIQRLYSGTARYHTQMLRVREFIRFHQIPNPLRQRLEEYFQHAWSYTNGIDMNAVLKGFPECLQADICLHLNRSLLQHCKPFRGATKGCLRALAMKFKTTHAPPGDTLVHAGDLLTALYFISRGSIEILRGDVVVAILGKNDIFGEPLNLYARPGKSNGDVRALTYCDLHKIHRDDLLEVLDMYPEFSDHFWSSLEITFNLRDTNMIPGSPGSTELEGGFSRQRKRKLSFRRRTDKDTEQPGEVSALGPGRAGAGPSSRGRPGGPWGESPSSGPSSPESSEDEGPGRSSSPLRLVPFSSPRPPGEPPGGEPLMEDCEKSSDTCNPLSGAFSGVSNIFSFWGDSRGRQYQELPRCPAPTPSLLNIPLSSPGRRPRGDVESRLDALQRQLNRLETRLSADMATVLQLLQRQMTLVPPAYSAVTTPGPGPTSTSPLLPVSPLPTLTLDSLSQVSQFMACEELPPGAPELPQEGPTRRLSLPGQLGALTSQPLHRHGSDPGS

| SMILES | hERG current change (%, negative = inhibition) at 1uM [%] |
| --- | --- |
| O=C(NC1CCN(Cc2ccccc2)CC1)C1CCN(S(=O)(=O)c2ccccc2)CC1 | 1.18 |
| CCN1CCN(c2ncnc3scc(-c4ccc(C)c(C)c4)c23)CC1 | -50.8 |
| COc1ccc(CN(C)CC(=O)Nc2cccc(S(=O)(=O)N(C)c3ccccc3)c2)c(OC)c1 | -25 |
| O=C1[C@H]2[C@@H](C(=O)N1c1cc(Cl)cc(Cl)c1)[C@]1(C(=O)Nc3ccccc31)N1CCC[C@@H]21 | 4.86 |
| NC(=O)CSc1nc2ccccc2c(=O)n1Cc1ccco1 | -15.1 |
| O=C(COc1ccc(S(=O)(=O)N2CCOCC2)cc1)Nc1cccc([N+](=O)[O-])c1 | 9.62 |
| COC(=O)c1cc(Br)c(=O)n(Cc2ccc(OC)c(OC)c2)c1 | 16.7 |
| COC(=O)c1ccc(-c2nc(O)c(C)s2)cc1 | 9.1 |
| CC(C)CN1CCC(=O)N([C@H](COc2ccccc2)Cc2ccccc2)CC1 | -29.8 |
| O=C(Nc1ccnn1C1CCN(Cc2ccc(O)c(Cl)c2)CC1)C1CCCC1 | -6.39 |
| Nc1cccc(Cl)c1N1CCOCC1 | 9 |
| CCOc1ccc(C(=O)N2CCCCCC2)cc1 | 9.17 |
| CNC(=S)NNC(=O)c1sc2cc(C(F)(F)F)cnc2c1-c1ccccn1 | 4.79 |
| CCN(CC)CCCNC(=O)C1CCC(CNS(=O)(=O)c2c(C)cc(C)cc2C)CC1 (centres unmarked) | 12.6 |
| Cc1cc(N2CCN(C)CC2)n2nc(-c3ccc(Cl)cc3)nc2n1 | -67.2 |
| O=C(Nc1cccc(F)c1)NC1CC2CCCC(C1)N2C1CC1 (centres unmarked) | 4.85 |
| CN1CCN(C(=O)c2cnn(-c3ccccc3)c2NC(=O)c2ccc(Br)cc2)CC1 | -88.5 |
| COc1ccc(-c2[nH]ncc2CN2CCN(c3ccccn3)CC2)c(OC)c1 | 2.51 |
| Cc1cc(O)c(C(=O)/C=C/c2ccccc2O)c(=O)o1 | 8.29 |

| SMILES | hERG current change (%, negative = inhibition) at 1uM [%] |
| --- | --- |
| O=S1(=O)CCC(NCC2CCCO2)C1 (centres unmarked) | 12.9 |
| CN1CSC2=C(C#N)C(c3cccc(OCc4ccccc4)c3)CC(=O)N2C1 (centres unmarked) | 4.22 |
| CCn1cc(C(=O)NCCCN2CCCC2)c(=O)c2cc(S(=O)(=O)N3CCc4ccccc4C3)ccc21 | 6.45 |
| CN(C)c1ccc(/C=C(/NC(=O)c2ccccc2)C(=O)NCCN2CCOCC2)cc1 | 16.1 |
| COc1ccccc1/C=C/CN1CCC(Oc2ccc(C(=O)N3CCCC3)cc2)CC1 | 10.1 |
| Cn1c(CN2CCCCC2)nc2cc([N+](=O)[O-])ccc21 | -2.57 |
| Cl.O=C(CN1CCN(C2CCCCC2)CC1)Nc1cccc2ccccc12 | 4.28 |
| CC(=O)N1CCN(c2ccc([N+](=O)[O-])c(-n3nc(C)cc3C)c2)CC1 | -9.97 |
| COc1ccc(CCNC(=O)Nc2ccc(F)cc2F)cc1OC | 15.8 |
| COc1ccc(/C=C/CN2CCN(CC(C)C)C(CCO)C2)cc1 (centres unmarked) | -0.433 |
| Cc1c(CCOC(=O)CC23CC4CC(CC(C)(C4)C2)C3)sc[n+]1CC(=O)c1ccccc1.[Br-] | -5.09 |
| Cc1cc([N+](=O)[O-])ccc1NCc1cccc([N+](=O)[O-])c1 | -56.6 |
| COc1cccc(C(=O)CN2CCN(S(=O)(=O)c3cccc([N+](=O)[O-])c3)CC2)c1 | 6.87 |
| CCOC(=O)c1[nH]c(C)c(C(=O)NCc2ccc(Cl)cc2)c1C | -4.65 |
| COc1ccc(CN2CCN(c3cccc(C)c3C)CC2)cc1OC | -61.1 |
| CCN(CC)CCn1nc2c3c(cccc3c1=O)-c1ccccc1-2 | -50 |
| O=C(/C=C/c1ccccc1)NC(=S)Nc1ncccn1 | 14.1 |
| Cc1ccc2nc3nc(NCC4CCCO4)c(C(=O)NC4CCCCC4)cc3c(=O)n2c1 (centres unmarked) | -76.8 |
| C/C(=N\NC(=O)CN1CCN(S(=O)(=O)c2ccc(C)cc2)CC1)c1ccc(O)cc1 | 9.16 |

| SMILES | hERG current change (%, negative = inhibition) at 1uM [%] |
| --- | --- |
| Cc1cc2c(cc1C)C(c1ccsc1)CC(=O)N2 (centres unmarked) | 9.06 |
| COCCNC(=S)Nc1ccc2nc(N3CCN(C)CC3)cc(C)c2c1 | 9.02 |
| O=C(CN1CCN(Cc2ccccc2Cl)CC1)N=Nc1c(O)[nH]c2ccccc12 | -5.17 |
| CS(=O)(=O)O.Oc1ccc(C2CNCCc3c2cc(O)c(O)c3Cl)cc1 (centres unmarked) | -0.982 |
| CCCOc1ccc(C2=CSC3=NCCN23)cc1.Cl | -0.939 |
| CC(C)CCNC(=O)C1c2ccccc2Oc2ccccc21 | -12.1 |
| Cc1nc2c(-c3ccccc3)c[nH]n2c(=O)c1Cc1ccccc1 | 13.3 |
| CC(=O)Nc1ccc2oc(C)nc2c1 | 22.4 |
| Cc1cc(C)nc(NS(=O)(=O)c2ccc(Br)cc2)n1 | 21.2 |
| c1ccc2c(N3CCCCC3)nc(N3CCOCC3)nc2c1 | -7.24 |
| CCCCN(C)C(=O)C1CCN(Cc2ccc(OCc3ccccc3)cc2)CC1.O=C(O)C(=O)O | -55.7 |
| C[C@]12CCC[C@H](O1)[C@H]([C@@H](O)c1ccccc1)O2 | 16.5 |
| CCC(=O)/C=C1\Sc2ccccc2N1CC | 4.38 |
| CCCn1c(=NC(C)=O)c(C(=O)OCC)cc2c(=O)n3ccccc3nc21 | 8.09 |
| O=C(CO/N=C/c1ccc(OC(F)F)cc1)NCc1ccc(F)cc1 | -52 |
| Cc1oc(-c2cccc(Cl)c2)nc1CN1CCCC(C(=O)NCc2ccco2)C1 (centres unmarked) | -45 |
| Cc1sc2ncn(Cc3ccccc3F)c(=O)c2c1C | 1.65 |
| Cc1ccccc1-[n+]1c(-c2ccccc2)cc(-c2ccccc2)cc1-c1ccccc1.[O-][Cl+3]([O-])([O-])[O-] | -55.8 |
